Some test systems named below: DU-145 prostate; K-562 leukemia; MALME-3M melanoma; MDA-MB-231 breast; RXF 393 renal; SF-268 CNS; SF-295 CNS; SF-539 CNS; UACC-257 melanoma; M14 melanoma.
Common to all, as to assay: NCI-60 one-dose screen, 48 h (100 = growth as untreated, 0 = no growth, -100 = all killed)
Conditions in all cases: 10 µM

Compounds without any hit were thinned out: in the full panel of roughly 83,000, 20% have a hit.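 Treatment: one concentration, 48 hours, 96-well format. Scoring: percent growth, with anything below 10 considered active.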 A number with no mark means an inactive call. The source made the active and inactive calls.

Regarding `CCCCCCCCCCCCCCCCCCCC(=O)NCCc1c[nH]c2ccc(OC(=O)CCCC(=O)OCCOOCCOOCCOOCCOOCCOOCCOOCCOOCCOOCCOOCCOOCCOOCCOC)cc12`, the growth with DU-145 prostate is 39.8%; in the assay with K-562 leukemia, 2.22% (active); with MALME-3M melanoma it was 102%; in the assay on MDA-MB-231 breast, 44.5%; in the assay with RXF 393 renal it was 91.3%; in the assay with SF-268 CNS, 16.7%. For the same compound, the growth in the assay with SF-295 CNS was 13.3%; in the assay with SF-539 CNS, -32.9% (active); in the assay with UACC-257 melanoma, 92.5%; in the assay on M14 melanoma, 56.4%.
For the compound `O=C(c1ccc(Cl)cc1)C1[C@H](c2ccccc2Br)[C@@H](c2ccccc2)NC12C(=O)Nc1ccc(Cl)cc12` (stereo not given in full), the growth is 29.1% in the assay on DU-145 prostate; 7.94% (active) in the assay with K-562 leukemia; 51.8% in the assay on MALME-3M melanoma; 5.9% (active) with MDA-MB-231 breast; -33.7% (active) in the assay on RXF 393 renal; 23.4% in the assay with SF-268 CNS. The growth with SF-295 CNS was 15.2%; in the assay on SF-539 CNS, 39.7%; with UACC-257 melanoma, 42.5%; in the assay on M14 melanoma, 25.2%.
Take `COc1ccsc1/C=N/NC(=O)c1[nH]c2ccc(Br)cc2c1-c1ccccc1`: the growth with DU-145 prostate was 11.7%; in the assay on K-562 leukemia, 1.22% (active); with MALME-3M melanoma it was 22.3%; with MDA-MB-231 breast it was 3.17% (active); with RXF 393 renal, 30.8%; with SF-268 CNS, 17.2%. The growth with SF-295 CNS is -7.83% (active); in the assay with SF-539 CNS, -18.5% (active); in the assay on UACC-257 melanoma it was 11.4%; in the assay with M14 melanoma, 5.95% (active).
As for `COC[C@@H](CC(C)C)N=C1NC(=O)/C(=C/c2ccc3ncoc3c2)N1`, the growth with DU-145 prostate was 22.6%; with K-562 leukemia, 14.4%; in the assay on MALME-3M melanoma, 32.5%; with MDA-MB-231 breast, 12.3%; with RXF 393 renal it was -8.35% (active); in the assay with SF-268 CNS, 22%. In addition, the growth with SF-295 CNS was 34.4%; in the assay with SF-539 CNS, -5.08% (active); in the assay with UACC-257 melanoma, 11.5%; with M14 melanoma, 41%.
With `Nc1nc2c(F)c(F)c(F)c(F)c2s1`, the growth with DU-145 prostate is 114%; in the assay on K-562 leukemia, 93.1%; in the assay on MALME-3M melanoma, 103%; in the assay with MDA-MB-231 breast, 116%; in the assay on RXF 393 renal, 109%; in the assay on SF-268 CNS it was 97.8%. The growth was 96% in the assay on SF-295 CNS, 99% with SF-539 CNS, 104% in the assay on UACC-257 melanoma and 113% in the assay on M14 melanoma.
Consider `N#Cc1c(NC(=O)c2ccc(C(F)(F)F)c(Cl)c2)sc2c1CCC(=O)C2`, for which the growth is 19.5% with DU-145 prostate; 0.454% (active) in the assay with K-562 leukemia; -56.9% (active) in the assay with MALME-3M melanoma; -87.5% (active) in the assay on MDA-MB-231 breast; -86.3% (active) with RXF 393 renal; -22.7% (active) with SF-268 CNS. Further, the growth was -88.9% (active) in the assay on SF-295 CNS, -87.6% (active) with SF-539 CNS, -23.3% (active) in the assay on UACC-257 melanoma and -68.8% (active) with M14 melanoma.
For `O=C(c1ccc(O)cc1)C1[C@H](c2ccc(Br)cc2)[C@@H](c2ccccc2)NC12C(=O)Nc1ccc(Br)cc12` (stereo not given in full), the growth in the assay with DU-145 prostate is 9.58% (active); in the assay on K-562 leukemia, 3.5% (active); with MALME-3M melanoma it was -49.3% (active); in the assay with MDA-MB-231 breast, -67.7% (active); with RXF 393 renal, -62.9% (active); with SF-268 CNS, 10.6%. Also, the growth with SF-295 CNS is -22.7% (active); in the assay on SF-539 CNS it was -17.8% (active); in the assay on UACC-257 melanoma it was 49.1%; with M14 melanoma it was 14.8%.
Consider `CN(CCF)c1ccc(/C=C/C(=O)c2ccc(N)cc2O)cc1`, for which the growth in the assay with DU-145 prostate is 69.6%; in the assay with K-562 leukemia, 51.4%; in the assay with MALME-3M melanoma, 102%; in the assay on MDA-MB-231 breast, 95.7%; in the assay with RXF 393 renal, 82.8%; with SF-268 CNS, 93.7%. Moreover, the growth with SF-295 CNS is 80.4%; in the assay with SF-539 CNS, 83.5%; with UACC-257 melanoma, 96.6%; in the assay on M14 melanoma, 107%.
As for `O=c1cc(-c2ccccc2)oc2cc(OCCCCNCc3ccccc3)cc(O)c12`, the growth was 27.6% in the assay on DU-145 prostate; -17.6% (active) with K-562 leukemia; -92.6% (active) in the assay with MALME-3M melanoma; -12.4% (active) with MDA-MB-231 breast; -79.8% (active) with RXF 393 renal; 43.6% in the assay with SF-268 CNS. Moreover, the growth with SF-295 CNS was -93.5% (active); in the assay on SF-539 CNS, -96.2% (active); in the assay with UACC-257 melanoma it was -35.6% (active); in the assay on M14 melanoma, -75.9% (active).
For the compound `O=C(c1ccc(Cl)cc1)C1[C@H](c2ccccc2Br)[C@@H](c2ccccc2)NC12C(=O)Nc1ccccc12` (stereo not given in full), the growth in the assay on DU-145 prostate is 17.6%; in the assay with K-562 leukemia it was 3.71% (active); in the assay with MALME-3M melanoma it was 39.6%; with MDA-MB-231 breast, 8.15% (active); in the assay with RXF 393 renal it was -12.6% (active); with SF-268 CNS it was 27.9%. Also, the growth is 12.9% in the assay on SF-295 CNS, 13.5% in the assay with SF-539 CNS, 33.8% in the assay with UACC-257 melanoma and 17.1% with M14 melanoma.
Turning to `O=C(c1ccc(Cl)cc1)C1[C@H](c2ccc(Br)cc2)[C@@H](c2ccccc2)NC12C(=O)Nc1ccc(Cl)cc12` (stereo not given in full), the growth in the assay on DU-145 prostate was -27.9% (active); with K-562 leukemia it was -31.2% (active); in the assay with MALME-3M melanoma it was -97.7% (active); with MDA-MB-231 breast, -95.3% (active); in the assay with RXF 393 renal, -88.8% (active); in the assay with SF-268 CNS, -7.66% (active). Further, the growth was -84% (active) with SF-295 CNS, -58.5% (active) in the assay with SF-539 CNS, -49.4% (active) in the assay on UACC-257 melanoma and 6.42% (active) in the assay on M14 melanoma.
As to `Brc1ccc(/C=C/c2n(Cc3ccc4ccccc4c3)c3ccccc3[n+]2Cc2ccc3ccccc3c2)cc1`, the growth in the assay with DU-145 prostate was 3.53% (active); in the assay with K-562 leukemia, -19.3% (active); in the assay on MALME-3M melanoma it was -87.8% (active); with MDA-MB-231 breast, -95.9% (active); in the assay on RXF 393 renal, -83.1% (active); with SF-268 CNS, -38.3% (active). Besides, the growth in the assay with SF-295 CNS was -65.4% (active); in the assay with SF-539 CNS it was -98.4% (active); in the assay on UACC-257 melanoma, -40.3% (active); in the assay on M14 melanoma, -31.7% (active).
Turning to `CC1=C2C(=C[C@@](C)(CO)[C@@H]2O)/C(=N\N)[C@](C)(O)C12CC2`, the growth was 1.63% (active) in the assay with DU-145 prostate; 19.3% in the assay on K-562 leukemia; -76.2% (active) with MALME-3M melanoma; -21% (active) in the assay on MDA-MB-231 breast; -90.5% (active) in the assay on RXF 393 renal; -3.67% (active) in the assay on SF-268 CNS. For the same compound, the growth with SF-295 CNS was -14.8% (active); in the assay on SF-539 CNS, -75.8% (active); with UACC-257 melanoma, -49.4% (active); in the assay on M14 melanoma, 5.88% (active).

The record behind these values is PubChem BioAssay (NCI).
